High-throughput results deposited in PubChem by several laboratories.
VLA-4 inh = inhibition in human VLA-4 binding assay, primary screen, VLA-4 allosteric modulator project, MLPCN library, flow cytometry, VLA-4 expressing cells | inhibition, % (about 7 µM as worked out from the volumes in the protocol) | ligand binding flow cytometry | AID 2557, 2010 | Integrin alpha-4 (Homo sapiens), P13612 | hit rate 0.2% among 330,000; in the data active means inhibition above about 50%
AI-2 QS modul = Vibrio harveyi AI-2 quorum sensing modulators, primary screen, JMH597 strain, luminescence/OD600 ratio. Vibrio harveyi JMH597 AI-2 luminescence/OD600 ratio, 9 h; stronger effect = lower value; strain lacks LuxN and CqsS sensors; 0 = neutral-control median. activity change, % at 7.5 µM. hit rate 0.4% among 300,000. AID 2094, 2009; in the data active means activity change below about -75%, passing the limit was not always enough;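 further: luminescence divided by OD600 gain over 9 h not by final OD600 alone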
DSG3 Ab inh = inhibitors of pemphigus antibody binding to DSG3, primary screen, biochemical, bead-based, flow cytometry, scFv-GFP; binding (percent of control), % at 10 µM; Desmoglein-3 (Homo sapiens), P32926; hit rate 0.48% among 310,000; DSG3-coupled beads, scFv-anti-DSG3-GFP binding; stronger effect = lower value;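 active means binding more than 3 SD below its plate's average and above zero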
NTR1 ag = agonists of human NTR1, primary screen, imaging, U2OS cells, beta-arrestin-GFP, high content; Neurotensin receptor type 1 (Homo sapiens), P30989; activation, % at 20 µM; hit rate 0.17% among 330,000; NTR1-U2OS beta-arrestin-GFP spot imaging, agonist mode;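 active means activation at or above 40% of the spot to cytoplasm intensity ratio, with at least 20 cells analyzed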
NTR1 ag conf = NTR1 agonists, single-dose retest, confirmation, imaging, U2OS cells, beta-arrestin-GFP, single concentration; shares compounds with NTR1 ag; NTR1-U2OS beta-arrestin-GFP translocation imaging; activation, % at 20 µM; hit rate 38% among 480; AID 504550, 2011;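 active means mean activation at 20 µM of at least 40%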
Hits are given with their value; 0 = inactive; - = not tested or not shown. Hits are enriched below; roughly 1.1% of the tested compounds scored in any of these assays.

SMILES | VLA-4 inh | AI-2 QS modul | DSG3 Ab inh | NTR1 ag | NTR1 ag conf
Nc1ccc(Cl)cc1C(=O)c1ccccc1 | 0 | 0 | 0 | 100 | 0
O=C1CC(N2CCC(n3c(=O)[nH]c4ccccc43)CC2)C(=O)N1c1ccc(F)cc1 (stereo not given) | 0 | 0 | 0 | 0 | -
Cc1cc(C)cc(N2C(=O)NC(=O)/C(=C/c3cccn3-c3ccc(Cl)cc3)C2=O)c1 | 0 | 0 | 0 | 44 | 61
CC(C)(C)n1cccc1/C=C1\C(=O)NC(=O)N(c2ccccc2)C1=O | 0 | 0 | 0 | 0 | -
CC12CCC3C(CCC4CC(=O)C(C(O)C(F)(F)F)CC43C)C1CCC2O (stereo not given) | - | - | 0 | - | -
O=C1NC(=O)C(=Cc2cn(CCOc3ccc4c(c3)OCO4)c3ccccc23)C(=O)N1 | 0 | 0 | - | 54 | 63
O=C(COC(=O)Cc1ccccc1)Nc1nnc(-c2ccccc2)o1 | 0 | 0 | 0 | 0 | -
COc1ccc(NC(=O)c2cn(CCC#N)nc2-c2cccc([N+](=O)[O-])c2)cc1 | 0 | 0 | 0 | 0 | -
Cc1ccc(C(=O)N[C@@H](C)CN2C3=NC[C@@H](Cc4ccccc4)N3C[C@H]2Cc2ccc(O)cc2)cc1Br | 0 | 0 | - | 0 | -
COC(=O)C1=C(c2ccc3ccccc3c2)C[C@@H]2CC[C@H]1N2C(=O)NC1CC1 | 0 | - | 0 | 0 | -
CN(C)c1ccc(/C=C/[N+](=O)[O-])cc1 | 0 | 0 | 0 | 0 | -
CCN(CC)c1ccc(C=C2C(=O)NC(=S)NC2=O)cc1 | 0 | 0 | 0 | 71 | 95
C/C(=C\c1ccc(N(C)C)cc1)[N+](=O)[O-] | 0 | -91 | 0 | 53 | 73
C[C@H]1CC[C@H]2NCCN[C@H]2C1 | 0 | 0 | 0 | 0 | -
CC1CCC(C(C)C)C(OC(=O)Cn2c(COc3ccccc3)[n+](C)c3ccccc32)C1 (stereo not given) | 0 | 0 | 0 | 59 | 68
Cc1cccc(N2C(=O)NC(=O)/C(=C\c3cccn3-c3ccc(Cl)cc3)C2=O)c1 | 0 | 0 | 0 | 48 | 82
Cc1ccc(C(=O)N[C@@H](C)CN2C3=NC[C@H](Cc4ccccc4)N3C[C@H]2Cc2ccc(O)cc2)cc1Br | 0 | 0 | - | 52 | 0
O=C1NC(=O)N(Cc2ccc(F)cc2)C(=O)/C1=C/c1cccs1 | 0 | 0 | 0 | 53 | 45
COc1ccc(Oc2cc(NC(=O)c3nn(C)cc3[N+](=O)[O-])cc([N+](=O)[O-])c2)cc1 | 0 | 0 | 0 | 61 | 67
COC(=O)c1ccc(NC(=O)CSc2nc3ccc(N4C(=O)C5C6C=CC(C6)C5C4=O)cc3s2)cc1 (stereo not given) | 0 | 0 | 0 | 63 | 56
Cc1cccc(N2C(=O)NC(=O)/C(=C/c3ccc([N+](=O)[O-])o3)C2=O)c1 | 0 | - | - | - | -
